# From PubChem BioAssay
# Calls of active or inactive are those of the source. Unless noted, how the calls were made is not given here.
# How the values were obtained:
# [1] = compounds binding Alexa647 anti-His antibody – biochemical, small-molecule microarray, 635 nm fluorescence, artefact control for SMM control protein annotation, primary screen (AID 1128); settings: higher = more signal;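 further: score merges feature fluorescence with signal-to-noise for each printed compound spot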
# [2] = system: Human papillomavirus type 1a E7 protein (residues 1-88); assay: HPV1a E7 small-molecule binders, primary screen, biochemical, small-molecule microarray, residues 1-88, 635 nm (AID 1129); settings: small-molecule microarray binding, fluorescence 635 nm; higher = more signal
# [3] = molecular target: Focal adhesion kinase 1 (Homo sapiens) (UniProt Q05397); assay: PTK2 protein binding on printed compound slides – biochemical, small-molecule microarray, 635/667 nm fluorescence, BSA, DTT, primary screen (AID 1130); settings: 635 nm fluorescence, higher = more signal;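 further: composite of spot emission at 667 nm and signal to noise over triplicate slides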
# Chain of Focal adhesion kinase 1 (Homo sapiens) (Q05397 whole entry, looked up): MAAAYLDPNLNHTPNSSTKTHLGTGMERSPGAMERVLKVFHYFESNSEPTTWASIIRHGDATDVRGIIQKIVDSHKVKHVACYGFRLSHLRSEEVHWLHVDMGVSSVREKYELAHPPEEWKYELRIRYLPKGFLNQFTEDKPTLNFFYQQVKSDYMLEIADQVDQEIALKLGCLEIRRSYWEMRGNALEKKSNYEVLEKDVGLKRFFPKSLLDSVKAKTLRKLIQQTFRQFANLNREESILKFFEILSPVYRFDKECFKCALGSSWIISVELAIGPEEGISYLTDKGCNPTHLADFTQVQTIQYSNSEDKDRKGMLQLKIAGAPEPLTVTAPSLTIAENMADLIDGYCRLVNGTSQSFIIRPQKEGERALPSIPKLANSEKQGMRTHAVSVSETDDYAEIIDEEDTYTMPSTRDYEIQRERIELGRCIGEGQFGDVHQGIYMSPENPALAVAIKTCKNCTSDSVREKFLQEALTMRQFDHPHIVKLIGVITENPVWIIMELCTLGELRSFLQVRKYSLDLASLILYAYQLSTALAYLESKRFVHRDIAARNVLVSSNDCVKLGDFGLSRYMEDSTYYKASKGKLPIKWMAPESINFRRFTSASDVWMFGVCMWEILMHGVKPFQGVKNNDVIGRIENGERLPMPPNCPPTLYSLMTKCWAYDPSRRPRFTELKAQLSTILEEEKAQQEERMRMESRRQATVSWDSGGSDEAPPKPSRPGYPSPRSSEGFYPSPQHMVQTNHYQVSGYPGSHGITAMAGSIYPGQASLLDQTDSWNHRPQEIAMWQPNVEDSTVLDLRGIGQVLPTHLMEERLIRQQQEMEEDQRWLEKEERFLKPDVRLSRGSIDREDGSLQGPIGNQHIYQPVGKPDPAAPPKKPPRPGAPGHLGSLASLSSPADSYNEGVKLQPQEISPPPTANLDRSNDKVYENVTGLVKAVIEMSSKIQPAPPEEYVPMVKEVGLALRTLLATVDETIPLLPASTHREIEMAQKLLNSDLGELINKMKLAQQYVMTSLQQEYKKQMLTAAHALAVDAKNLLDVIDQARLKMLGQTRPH
# [4] = system: Fibrinogen (Alexa647-labelled); assay: Alexa647-fibrinogen binding to printed small molecules – biochemical, small-molecule microarray, 635/667 nm fluorescence, artefact control for SMM control-protein annotation, profiling panel (AID 1131); settings: fibrinogen-A647 binding fluorescence, higher = more signal;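 further: z-score merges 667 nm fluorescence with per-spot signal-to-noise over triplicate slides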
# [5] = molecular target: Follistatin (Homo sapiens) (UniProt P19883); assay: FST protein binding to printed compounds – biochemical, small-molecule microarray, 635/667 nm fluorescence, primary screen (AID 1132); settings: 635 nm fluorescence, higher = more signal
# Chain of Follistatin (Homo sapiens) (P19883 whole entry, looked up): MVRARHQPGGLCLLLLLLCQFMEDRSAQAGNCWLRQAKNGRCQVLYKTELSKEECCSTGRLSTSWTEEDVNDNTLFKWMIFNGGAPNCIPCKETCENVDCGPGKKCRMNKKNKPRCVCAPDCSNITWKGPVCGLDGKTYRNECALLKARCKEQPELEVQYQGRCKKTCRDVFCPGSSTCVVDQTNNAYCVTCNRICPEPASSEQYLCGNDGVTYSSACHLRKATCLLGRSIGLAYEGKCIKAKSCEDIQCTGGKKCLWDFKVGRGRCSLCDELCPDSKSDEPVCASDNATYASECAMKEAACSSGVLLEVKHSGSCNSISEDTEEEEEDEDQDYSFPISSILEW
# [6] = molecular target: Fibroblast growth factor 2 (Homo sapiens) (UniProt P09038); assay: basic fibroblast growth factor binding to printed compounds – biochemical, small-molecule microarray, 635/667 nm fluorescence, primary screen (AID 1133); settings: FGF2, fluorescence 635/667, higher = more signal
# Chain of Fibroblast growth factor 2 (Homo sapiens) (P09038 whole entry, looked up): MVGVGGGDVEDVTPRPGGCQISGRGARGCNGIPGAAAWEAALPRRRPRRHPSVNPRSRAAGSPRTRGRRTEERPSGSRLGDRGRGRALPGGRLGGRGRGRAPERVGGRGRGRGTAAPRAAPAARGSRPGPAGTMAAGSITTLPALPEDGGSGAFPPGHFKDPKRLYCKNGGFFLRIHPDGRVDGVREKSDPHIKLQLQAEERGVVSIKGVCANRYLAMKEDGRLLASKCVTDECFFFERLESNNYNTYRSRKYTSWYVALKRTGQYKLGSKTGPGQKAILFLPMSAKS
# [7] = JC-1 mitochondrial potential readout, lung cancer cells – cell-based, A549, JC-1 fluorescence, basal, 24 h, 100 nL, profiling panel (AID 1138); settings: higher = more signal;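 further: A549 lung adenocarcinoma cells under basal conditions with no added stimulus; test concentration not given here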
# Lefty1 = Lefty1 protein binding to printed compounds – biochemical, small-molecule microarray, 635/667 nm fluorescence, primary screen (AID 1139); settings: fluorescence 635/667, higher = more signal
# [8] = system: wheat germ agglutinin (Triticum aestivum), Alexa647-labelled; assay: Alexa647-WGA lectin binding to printed small molecules – biochemical, small-molecule microarray, 635/667 nm fluorescence, artefact control for SMM control-protein annotation, profiling panel (AID 1140); settings: WGA-A647 binding, 635 nm fluorescence, higher = more signal;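 further: score merges 667 nm feature emission with signal to noise over triplicate slides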
# [9] = molecular target: Luciferin 4-monooxygenase (Photinus pyralis) (UniProt P08659); assay: inhibition of purified Photinus pyralis luciferase – biochemical, luminescence, purified enzyme, 2006 set, primary screen (AID 1141); settings: purified firefly luciferase, SteadyGlo luminescence, 30 min; higher = more signal, called active from +8 up or from −8 down;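 further: cell-free assay with purified firefly luciferase at 100 ng per well in PBS; test concentration not given here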
# Chain of Luciferin 4-monooxygenase (Photinus pyralis) (P08659 whole entry, looked up): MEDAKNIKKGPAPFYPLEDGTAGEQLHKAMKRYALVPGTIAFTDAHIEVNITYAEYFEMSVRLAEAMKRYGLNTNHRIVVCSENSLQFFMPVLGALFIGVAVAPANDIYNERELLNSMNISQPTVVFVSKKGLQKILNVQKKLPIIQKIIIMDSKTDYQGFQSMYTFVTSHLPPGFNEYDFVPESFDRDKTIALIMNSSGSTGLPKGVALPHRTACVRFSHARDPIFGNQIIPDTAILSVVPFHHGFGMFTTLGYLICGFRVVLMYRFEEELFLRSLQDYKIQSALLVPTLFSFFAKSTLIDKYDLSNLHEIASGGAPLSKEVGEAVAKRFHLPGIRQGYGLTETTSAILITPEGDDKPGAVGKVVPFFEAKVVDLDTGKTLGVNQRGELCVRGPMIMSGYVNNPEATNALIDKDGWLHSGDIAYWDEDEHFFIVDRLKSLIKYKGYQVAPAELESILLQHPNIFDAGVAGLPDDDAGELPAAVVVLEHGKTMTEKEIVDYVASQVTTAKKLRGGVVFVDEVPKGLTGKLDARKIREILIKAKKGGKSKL
# [10] = system: Wnt5a (protein binding on small-molecule microarray); assay: small molecules binding Wnt5a protein – biophysical, small-molecule microarray, 635/667 nm fluorescence, primary screen (AID 1142); settings: 635 nm fluorescence, higher = more signal;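 further: fluorescence read at 667 nm with signal to noise per printed feature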
# [11] = ATP-based viability of Huh7 replicon cells – cell-based, CellTiter-Glo luminescence, basal, 48 h, cytotoxicity control for HCV replication inhibitor project, primary screen (AID 1143); settings: higher = more signal, called active from +8 up or from −8 down;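 further: Huh7 hepatoma cells carrying a hepatitis C replication reporter with no stimulus; test concentration not given here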
# [12] = Pseudomonas biofilm growth suppression – PAO1 strain, BacTiter-Glo luminescence, LB-PBS, primary screen (AID 1144); settings: P. aeruginosa PAO1 biofilm, 12 h, higher = more signal
# [13] = basal CRE-LacZ reporter activity in PC12 – cell-based, unstimulated, primary screen (AID 1145); settings: no forskolin, luminescence, 4.5 h, higher = more signal, called active from +8 up or from −8 down
# [14] = forskolin-driven CRE-LacZ activity in PC12 – cell-based, CRE-LacZ reporter, forskolin-stimulated, primary screen (AID 1146); settings: luminescence, 4.5 h, higher = more signal, called active from +8 up or from −8 down;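 further: PC12 cells with 6xCRE LacZ reporter stimulated by forskolin 10 µM; beta-galactosidase reporter signal reflecting CREB driven transcription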
# [15] = molecular target: Streptavidin (Streptomyces avidinii) (UniProt P22629); assay: compounds binding control protein streptavidin – biophysical, small-molecule microarray, 635/667 nm fluorescence, artefact control for SMM compound annotation, primary screen (AID 1147); settings: higher = more signal;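 further: signal reflects streptavidin binding to arrayed compounds as a control protein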
# Chain of Streptavidin (Streptomyces avidinii) (P22629 whole entry, looked up): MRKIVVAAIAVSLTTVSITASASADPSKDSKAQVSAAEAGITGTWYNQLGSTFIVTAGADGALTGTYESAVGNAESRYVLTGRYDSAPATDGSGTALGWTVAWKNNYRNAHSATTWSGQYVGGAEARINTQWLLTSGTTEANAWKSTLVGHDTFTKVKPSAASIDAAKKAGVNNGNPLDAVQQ
# [16] = probe aInhba binding on compound microarray – biochemical, small-molecule microarray, 635/667 nm fluorescence, primary screen (AID 1148); settings: higher = more signal;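 further: score merges 667nm spot fluorescence with signal-to-noise for antibody binding to printed compounds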
# Torsin-1A (Homo sapiens) [17] = molecular target: Torsin-1A (Homo sapiens) (UniProt O14656); assay: TOR1A wild-type binding on microarray – cell lysate, small-molecule microarray, lysate, 635/667 nm, primary screen (AID 1149); settings: COS7 hTOR1A-WT lysate, 635 nm fluorescence, higher = more signal
# Chain of Torsin-1A (Homo sapiens) (O14656 whole entry, looked up): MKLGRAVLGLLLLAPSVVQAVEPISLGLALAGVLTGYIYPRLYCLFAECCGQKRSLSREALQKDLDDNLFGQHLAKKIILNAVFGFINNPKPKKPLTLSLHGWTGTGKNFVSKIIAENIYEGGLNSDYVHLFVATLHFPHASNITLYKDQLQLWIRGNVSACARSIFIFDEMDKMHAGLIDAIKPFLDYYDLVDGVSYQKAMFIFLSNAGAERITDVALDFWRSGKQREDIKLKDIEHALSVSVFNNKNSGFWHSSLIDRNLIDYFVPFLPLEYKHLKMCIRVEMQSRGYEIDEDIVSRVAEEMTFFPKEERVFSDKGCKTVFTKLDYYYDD
# Torsin-1A (Homo sapiens) [18] = molecular target: Torsin-1A (Homo sapiens) (UniProt O14656); assay: torsin A mutant lysate binding on microarrays – cell lysate, small-molecule microarray, COS7 lysate, 635/667 nm fluorescence, primary screen (AID 1150); settings: COS7 hTOR1A mutant lysate, 635 nm fluorescence, higher = more signal;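 further: score pools 667 nm emission and signal to noise measuring lysate protein binding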
# [19] = system: Sonic hedgehog protein (Shh); assay: Sonic hedgehog microarray binding compounds – biochemical, small-molecule microarray, 635/667 nm fluorescence, primary screen (AID 1151); settings: 635 nm fluorescence, higher = more signal;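 further: Shh protein binding to compounds spotted on small-molecule microarray slides; score combines spot fluorescence intensity with signal-to-noise across triplicate slides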
SMILES,composite z-score [1],composite z-score [2],composite z-score [3],composite z-score [4],composite z-score [5],composite z-score [6],z-score [7],composite z-score (Lefty1),composite z-score [8],z-score [9],composite z-score [10],z-score [11],z-score [12],z-score [13],z-score [14],composite z-score [15],composite z-score [16],composite z-score (Torsin-1A (Homo sapiens) [17]),composite z-score (Torsin-1A (Homo sapiens) [18]),composite z-score [19]
C#CCOC(=O)N[C@H](C=CCCCC)c1ccccc1,1.33,0.95,0.4,0.762,-0.101,-0.204,0.59,-1.09,0.817,0.597 (inactive),-0.0582,-0.342 (inactive),-0.604 (inactive),0.197 (inactive),0.488 (inactive),0.335,0.0714,0.28,0.0584,-0.13
COC(=O)[C@@]1(Cc2ccc(F)cc2)[C@H]2c3cc(C(=O)N(C)C)n(CCSCCO)c3C[C@H]2CN1C(=O)c1ccccc1,2.06,0.674,0.879,0.241,0.297,-0.254,0.554,-0.601,0.45,0.0635 (inactive),-0.0292,-0.259 (inactive),-0.482 (inactive),-0.565 (inactive),0.222 (inactive),0.352,-0.0001,0.0627,0.387,-0.509
O=C1N(CCS(=O)(=O)c2ccccc2)Cc2ccccc2C[C@@]12COC(c1ccc(OCCCO)cc1)=N2,2.25,1.26,1.04,0.841,1.4,0.962,0.367,0.619,1.15,-0.966 (inactive),0.933,-4.36 (inactive),0.898 (inactive),-0.183 (inactive),-2.06 (inactive),0.758,0.325,0.701,0.945,2.03
O=C1OCC=C[C@H]2OC34C=CCN(CCN5CCOCC5)C(=O)[C@H]3N(CCCCCO)C(=O)[C@@H]4[C@@H]12 (stereo not given in full),2.23,-0.277,0.311,-0.155,-0.307,-0.12,-0.829,-0.0262,0.28,-0.346 (inactive),-0.304,0.0976 (inactive),0.0824 (inactive),2.22 (inactive),-0.555 (inactive),0.257,-0.128,-0.419,0.11,0.175
COCCCNC(=O)[C@@H]1c2ccccc2C(=O)N(c2ccc(C)cn2)[C@H]1c1ccc(CO)cc1,-0.346,-1.11,-1.24,-1.04,-1.25,-2.41,-0.758,-1.03,0.0195,0.195 (inactive),-1.53,-0.17 (inactive),-0.894 (inactive),-0.374 (inactive),-0.563 (inactive),-1.6,-0.159,-2.83,-2.65,-1.2
